Screening results from PubChem BioAssay.
Pf Dd2 inh – qHTS Primary assay for Inhibitors of Plasmodium falciparum Dd2 growth in vitro. P. falciparum Dd2 growth, SYBR Green, 72 h. Potency, µM (series often up to 28.9 µM), for the others: top-dose activity, negative = inhibition, most hits filed as inhibitors. hit rate 4.3% among 120,000. AID 1347417, 2020; active = well fitted inhibition curve with a large enough effect;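 note: plate controls were DMSO vehicle for no effect and reference drug for full effect; nearly all actives have a fitted effect of over 65% in size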
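Readout: SYBR Green fluorescence, 485 nm excitation, 535 nm emission, after ~16 h lysis at 37C. Before that, Dd2-infected red cells (2.5% hematocrit) grew 72 h with compound, 29 uM top final concentration.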
* hit, by the source's call; i = inactive; [ ] = remark or other dose. The full list was thinned out, with hits kept by preference. Potency is the fitted concentration of half-maximal effect.

SMILES	Pf Dd2 inh
COCCn1c(C)cnc1CC1CCN(C(=O)c2ccc(OC)nc2)CC1	16.3%
CCc1ccccc1N(CC)C(=O)C1CCN(c2ncnc3c2nc2n3CCCCC2)CC1	11.2µM*
Cc1nn(-c2ccccc2)c(C)c1S(=O)(=O)N[C@@H]1[C@@H](N)[C@H]2CCO[C@H]21	-9.1%
C=Cc1cccc(-c2nccn2-c2cccc(CN)c2)c1	-28.3%
OC[C@H]1CCN(Cc2cn(-c3ccccc3)nc2-c2ccncc2)C[C@@H]1O	-29.6%
O=C(c1cccs1)N1CCC(Cc2nc(C3CCOCC3)no2)CC1	20.8%
CN(C)C[C@@H]1CN(c2ncccn2)C[C@H]1NC(=O)c1cccc(F)c1	-11.3%
CN(Cc1cccnc1)c1nc2c(c(=O)[nH]1)CCN(Cc1ccc(C(F)(F)F)cc1)CC2	i[5.79 µM]
CC(C)Cc1nn2c(=O)cc(COC(=O)c3ccc(NC(=O)c4cccs4)cc3)nc2s1	49.8%
CCCC(=O)Nc1ccc2c(c1)nc(CN1CCN(C(=O)OCC)CC1)n2C(C)C	-6.6%
COc1cc(C)c2c(c1C)C[C@H](C(C)C(=O)NCc1cccs1)CC2 (stereo not given in full)	11.2µM*
O=C(c1ccc(CC2CCNCC2)cc1)N1CCCC1	11.3%
CC(=O)Nc1cccc(-c2ccc(COc3ccc4c(cnn4CCC(=O)O)c3)cc2)c1	i
Cc1cnc(C2CC2)n1C1CCCN(C(=O)CC(C)C)C1 (stereo not given)	-6.6%
COc1ccc(-c2nc(-c3ccccc3)nc3c2CN(C(=O)c2ccccc2C)CC3)cc1	10µM*
COC[C@@H]1CN(Cc2ccco2)C[C@H]1C(=O)N(C)C	5.1%
CCCCn1cc(S(=O)(=O)c2cc(C)ccc2C)c(=O)c2cc(F)c(N3CCC(C)CC3)cc21	45.6%
Cc1ccc(NC(=O)c2c(C)oc3ccc(O)c(CN(C)Cc4ccccc4)c23)c(C)c1	1.26µM*
COc1ccc(C(C(=O)O)N2CCN(Cc3csc(C)n3)CC2)c(C)c1 (stereo not given)	-18.3%
Cc1ccc(NC(=O)c2cc(-c3ccc[nH]3)n[nH]2)cc1F	-4.7%
COc1ccccc1C(=O)NC1CC(=O)N(Cc2cccc(F)c2)C1 (stereo not given)	-2.7%
COc1ccc(C2c3[nH]c4ccccc4c3CCN2C(=O)CCC2CCCC2)cc1 (stereo not given)	-0.5%
CC(C(=O)NCc1ccccc1)N1C(=O)COc2ccc(C(=O)COc3ccc(Cl)cc3)cc21 (stereo not given)	i
COc1ccc(C(=O)N2CCC3(CC2)COc2ccccc2C(=O)N3)cc1	2.24µM*
c1cncc(-c2ccnc(NCC(c3cccnc3)N3CCCCC3)n2)c1 (stereo not given)	-13.4%
SMILES	Pf Dd2 inh
O=C(Cc1cccc(F)c1)NCc1nnc2cc(-c3nc(C4CC4)no3)ccn12	i
Cc1nc2c(c(=O)[nH]1)CCN(C(=O)C1(C)CCc3c(C)c(O)c(C)c(C)c3O1)C2 (stereo not given)	-20.1%
CCOC(=O)c1ccc(NC(=O)c2oc(=O)c3ccccc3c2-c2ccccc2)cc1	24.0%
CCOc1cc(-c2nnc(SCC(=O)Nc3ccc(F)c(F)c3)nc2-c2ccc(OC)c(OCC)c2)ccc1OC	15.4%
Cc1cccc(NC(=O)Cn2ccn3nc4c(c3c2=O)CCCCC4)c1C	i
O=C(NCC1CCN(Cc2cccc(Cl)c2)CC1)Nc1cc(Cl)ccc1Cl	i
C[S+](=O)([O-])c1ccc(-c2ncc3c(n2)OCCN(c2ccccc2)C3=O)cc1	-2.0%[44.1 µM]
COc1ccc(NC(=O)Cn2cc(S(=O)(=O)N3CCN(c4ccccc4F)CC3)c3ccccc3c2=O)cc1Cl	12.6µM*
CN(C)c1cccc(NC(=O)Cc2c[nH]c3ncc(-c4cccnc4)cc23)c1	i
CN(C)C(=O)N1CCC2(CC1)CN(C(=O)c1ccnc(N)c1)Cc1ccccc1O2	-7.6%
O=C(c1ccc(Cl)cc1)N1CCC(n2cc(-c3nc(-c4ccccc4)no3)nn2)C1 (stereo not given)	-17.1%
N#Cc1ccc(C(=O)N2CCC(n3cc(-c4nc(-c5ccccc5)no4)nn3)C2)cc1 (stereo not given)	i
O=C1NCC2(CCCN(C(=O)CCc3ccc(=O)[nH]n3)C2)O1 (stereo not given)	-6.5%
Cc1cc(C(=O)N2C[C@@H](CO)[C@H](c3ccccn3)C2)no1	-24.8%
O=C(Cc1ccc(Cl)cc1)N1CCC(n2cc(-c3nc(-c4ccccc4)no3)nn2)C1 (stereo not given)	-16.5%
COc1ccc(OC)c(NC(=O)CSC2=Nc3ccccc3C3=NC(CC(=O)NCc4ccco4)C(=O)N23)c1 (stereo not given)	i
COc1ccc(C(=O)Nc2cc(C(F)(F)F)ccc2N2CCN(c3ccccc3)CC2)cc1OC	-7.3%
COc1cc(C2c3c(-c4ccccc4O)n[nH]c3C(=O)N2CCO)ccc1OCc1ccccc1 (stereo not given)	11.2µM*
COc1ccc(C(=O)N2CCC3(C2)C(=O)N(Cc2ccccc2)c2ccccc23)cc1 (stereo not given)	i
O=C(NC1CCCCC1)c1ccc(CSc2nc3cccnc3n2Cc2cccc(F)c2)cc1	11.2µM*
COc1ccc(CN2CCC3(CC2)C(=NC2CCCC2)NC(=O)N3c2cc(F)cc(F)c2)cc1	-12.1%
CC1(CNC(=O)c2ccccc2Cl)CCOCC1	11.1%
